Test results: PubChem BioAssay (EPA / NIEHS)
Activity calls are given as the source filed them. The calls were made as follows: active = hit-call score of the fitted dose curve at least 0.9, where 1 is the maximum; inactive = score below 0.9.

Columns and labels:
[1] = ATG_GLI_CIS: Attagene CIS-FACTORIAL HepG2 Assay for human Zinc Finger Protein GLI1 (AID 2282945); conditions: HepG2, Attagene cis-factorial reporter mRNA, GLI element; actives raise or lower the signal
Summary of the method: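 HepG2 cells transiently transfected with cis-promoter multiplexed reporter units report endogenous transcription factor activity. After 24 h chemical exposure, reporter mRNA was quantified by RT-PCR, 6-FAM labelling, HpaI digestion and capillary electrophoresis, with bidirectional fitting against DMSO.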

[2] = ATG_GRE_CIS: Attagene CIS-FACTORIAL HepG2 Assay for human Glucocorticoid Response Elements (GRE) (AID 2282947); conditions: HepG2 GRE cis-reporter, Attagene multiplex mRNA; actives raise or lower the signal
Summary of the method: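 Cells (HepG2) bearing transfected cis-promoter reporter transcription units were treated with chemical for 24 hours. Reporter mRNA was measured via RT-PCR with capillary electrophoresis, and activity was fitted in both directions relative to DMSO.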

[3] = ATG_ISRE_CIS: Attagene CIS-FACTORIAL HepG2 Assay for human Interferon Regulatory Factor 1 (IRF1) binding to an Interferon-Stimulated Response Element (ISRE) (AID 2282948); conditions: HepG2 ISRE cis-reporter (Attagene), mRNA transcription readout; actives raise or lower the signal
Summary of the method: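 Uses HepG2 liver cells transfected with cis-regulated reporters and measures mRNA 24 h post-dosing through RT-PCR, primer-extension labelling and capillary electrophoresis, with DMSO as negative control.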

[4] = ATG_M_32_CIS: Attagene CIS-FACTORIAL HepG2 Assay for M32 Transcription Factor (Internal Marker) (AID 2282949); conditions: HepG2 Attagene cis-factorial M32 reporter, mRNA; actives raise or lower the signal;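 also: background control marker of the multiplexed CIS panel rather than a real target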
Summary of the method: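 HepG2 human liver cells transiently transfected with cis-promoter-driven multiple reporter transcription units, dosed 24 h. Reporter mRNA quantified by RT-PCR, FAM-labelled primer extension, HpaI digest and capillary electrophoresis; bidirectional fit versus DMSO baseline.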

[5] = ATG_M_06_CIS: Attagene CIS-FACTORIAL HepG2 Assay for M06 Transcription Factor (Internal Marker) (AID 2282950); conditions: HepG2 Attagene CIS-FACTORIAL M06 internal marker reporter; actives raise or lower the signal
Summary of the method: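 Measured 24 h post-dosing in transiently transfected HepG2 cells, this internal-marker endpoint reports reporter mRNA via RT-PCR with fluorescent primer extension and capillary electrophoresis. DMSO served as negative control and baseline for bidirectional fitting.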

[6] = target: Heat shock factor protein 1 (Homo sapiens) (UniProt Q00613); assay: ATG_HSE_CIS: Attagene CIS-FACTORIAL HepG2 Assay for human Heat Shock Transcription Factor 1 (HSE) (AID 2282953); conditions: HepG2 HSE cis-reporter, Attagene RNA transcription; actives raise or lower the signal
Sequence of Heat shock factor protein 1 (Homo sapiens) (Q00613 whole entry, looked up): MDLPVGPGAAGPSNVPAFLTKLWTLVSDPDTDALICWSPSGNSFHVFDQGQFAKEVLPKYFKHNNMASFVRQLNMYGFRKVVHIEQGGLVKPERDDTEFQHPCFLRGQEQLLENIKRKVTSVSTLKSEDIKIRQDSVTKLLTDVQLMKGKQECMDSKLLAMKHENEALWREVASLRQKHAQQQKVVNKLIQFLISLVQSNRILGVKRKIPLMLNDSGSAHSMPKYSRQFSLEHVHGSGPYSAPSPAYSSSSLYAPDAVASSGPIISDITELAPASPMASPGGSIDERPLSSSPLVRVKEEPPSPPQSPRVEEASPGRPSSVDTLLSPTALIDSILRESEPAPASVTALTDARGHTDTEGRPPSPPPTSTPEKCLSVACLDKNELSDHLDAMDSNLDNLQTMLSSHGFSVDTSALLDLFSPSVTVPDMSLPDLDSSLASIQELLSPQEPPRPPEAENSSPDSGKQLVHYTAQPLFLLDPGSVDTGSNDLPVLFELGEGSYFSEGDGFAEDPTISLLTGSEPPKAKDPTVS
Summary of the method: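 Reporter mRNA induction in HepG2 is measured 24 h after dosing, using transiently transfected multiplexed cis-regulated reporter units. Signal comes from capillary electrophoresis of labelled RT-PCR products, with DMSO as negative control.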

[7] = ATG_MRE_CIS: Attagene CIS-FACTORIAL HepG2 Assay for human Metal Responsive Element (MRE) (AID 2282954); conditions: HepG2 MRE cis-reporter transcription, Attagene multiplex; actives raise or lower the signal
Summary of the method: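 Cells were transfected with cis-promoter reporter transcription units, then dosed for 24 h. RNA was reverse-transcribed, amplified, fluorescently labelled and resolved by capillary electrophoresis, and activity was fitted in both directions relative to DMSO.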

[8] = target: Hypoxia-inducible factor 1-alpha (Homo sapiens) (UniProt Q16665); assay: ATG_HIF1a_CIS: Attagene CIS-FACTORIAL HepG2 Assay for human Hypoxia Inducible Factor 1 (HIF1A) (AID 2282951); conditions: HepG2 Attagene cis-factorial HIF1a reporter transcription; actives raise or lower the signal
Sequence of Hypoxia-inducible factor 1-alpha (Homo sapiens) (Q16665 whole entry, looked up, the tested form may be a part): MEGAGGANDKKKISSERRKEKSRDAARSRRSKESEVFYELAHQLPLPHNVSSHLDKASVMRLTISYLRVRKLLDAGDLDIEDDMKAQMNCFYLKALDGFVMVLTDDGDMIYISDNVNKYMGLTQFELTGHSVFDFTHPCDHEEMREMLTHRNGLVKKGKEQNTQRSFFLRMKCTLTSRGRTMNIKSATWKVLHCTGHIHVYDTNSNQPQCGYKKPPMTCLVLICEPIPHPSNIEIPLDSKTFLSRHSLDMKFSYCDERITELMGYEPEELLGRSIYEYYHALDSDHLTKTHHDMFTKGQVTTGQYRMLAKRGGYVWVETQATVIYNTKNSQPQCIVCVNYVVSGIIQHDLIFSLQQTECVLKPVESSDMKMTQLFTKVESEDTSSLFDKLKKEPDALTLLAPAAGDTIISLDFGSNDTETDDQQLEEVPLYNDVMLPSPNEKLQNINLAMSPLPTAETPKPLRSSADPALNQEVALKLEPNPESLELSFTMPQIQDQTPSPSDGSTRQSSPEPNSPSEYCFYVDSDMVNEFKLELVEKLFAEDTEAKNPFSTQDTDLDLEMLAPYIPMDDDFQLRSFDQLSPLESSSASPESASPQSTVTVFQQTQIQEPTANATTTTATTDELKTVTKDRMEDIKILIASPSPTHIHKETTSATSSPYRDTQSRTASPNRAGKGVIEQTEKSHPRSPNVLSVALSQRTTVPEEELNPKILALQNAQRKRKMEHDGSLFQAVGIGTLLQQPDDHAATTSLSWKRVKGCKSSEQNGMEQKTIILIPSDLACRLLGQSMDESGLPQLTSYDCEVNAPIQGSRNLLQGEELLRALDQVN
Summary of the method: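 Transient MRTU transfection of human HepG2 liver cells, 24 h compound treatment, then total RNA isolation, oligo(dT) reverse transcription, PCR amplification, fluorescent labelling and capillary electrophoresis of reporter fragments. Gain or loss relative to DMSO.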

[9] = target: Hepatocyte nuclear factor 6 (Homo sapiens) (UniProt Q9UBC0); assay: ATG_HNF6_CIS: Attagene CIS-FACTORIAL HepG2 Assay for human Hepatocyte Nuclear Factor 6 (HNF6) (AID 2282952); conditions: HepG2 Attagene cis-factorial HNF6 reporter transcription; actives raise or lower the signal
Sequence of Hepatocyte nuclear factor 6 (Homo sapiens) (Q9UBC0 whole entry, looked up, the tested form may be a part): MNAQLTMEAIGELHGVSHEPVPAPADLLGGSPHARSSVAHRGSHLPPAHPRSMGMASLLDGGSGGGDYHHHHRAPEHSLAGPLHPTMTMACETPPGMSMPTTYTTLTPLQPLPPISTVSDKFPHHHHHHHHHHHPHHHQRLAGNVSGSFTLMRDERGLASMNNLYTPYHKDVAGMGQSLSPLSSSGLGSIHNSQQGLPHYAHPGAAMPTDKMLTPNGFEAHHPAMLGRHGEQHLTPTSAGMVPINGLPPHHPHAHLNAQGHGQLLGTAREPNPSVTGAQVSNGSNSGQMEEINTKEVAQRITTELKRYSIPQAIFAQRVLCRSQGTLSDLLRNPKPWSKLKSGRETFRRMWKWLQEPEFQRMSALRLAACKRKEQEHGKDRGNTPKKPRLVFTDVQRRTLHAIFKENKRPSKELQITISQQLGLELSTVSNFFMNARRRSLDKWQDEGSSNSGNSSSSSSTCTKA
Summary of the method: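 Using cis-element reporters in HepG2 liver cells, the assay tracks endogenous factor-driven transcription 24 h post-dosing. Signal comes from 6-FAM-labelled, HpaI-digested RT-PCR fragments, with gain or loss scored against DMSO.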

Row | SMILES | outcome [1] | outcome [2] | outcome [3] | outcome [4] | outcome [5] | outcome [6] | outcome [7] | outcome [8] | outcome [9] | AC50 [3] | AC50 [8] | AC50 [7] | AC50 [6]
1 | Cn1ccnc1 | inactive | inactive | inactive | inactive | inactive | inactive | inactive | – | – | – | – | – | –
2 | CCCCCCCCCCCCC | inactive | inactive | inactive | – | inactive | inactive | inactive | inactive | – | – | – | – | –
3 | CCCCC(=O)O | inactive | inactive | inactive | inactive | – | inactive | inactive | inactive | – | – | – | – | –
4 | NC(=O)Nc1ccccc1 | inactive | inactive | inactive | – | inactive | inactive | inactive | inactive | inactive | – | – | – | –
5 | Nc1ccc(C(=O)OCCCOC(=O)c2ccc(N)cc2)cc1 | inactive | inactive | inactive | – | inactive | inactive | inactive | inactive | inactive | – | – | – | –
6 | CCOC(=O)/C=C\C(=O)OCC | inactive | inactive | inactive | inactive | – | inactive | inactive | inactive | inactive | – | – | – | –
7 | Cc1ccc(S(=O)(=O)N=C=O)cc1 | inactive | inactive | inactive | – | inactive | – | inactive | inactive | inactive | – | – | – | –
8 | CCCC(CC)c1ccccc1 (stereo unspecified) | inactive | inactive | inactive | inactive | – | inactive | inactive | inactive | inactive | – | – | – | –
9 | Oc1ccccc1Cc1ccccc1O | inactive | inactive | – | – | inactive | inactive | – | – | inactive | 149 µM (active) | 134 µM (active) | 124 µM (active) | –
10 | COC(=O)C=Cc1ccccc1 | inactive | inactive | inactive | – | inactive | inactive | inactive | inactive | inactive | – | – | – | –
11 | O=C(Oc1ccccc1)c1ccccc1O | inactive | inactive | inactive | – | inactive | inactive | inactive | inactive | – | – | – | – | –
12 | CCCCCCC=O | inactive | inactive | inactive | – | – | inactive | inactive | inactive | inactive | – | – | – | –
13 | CCCCOCCOCCOC(C)=O | inactive | inactive | inactive | – | inactive | inactive | inactive | inactive | inactive | – | – | – | –
14 | OCCCc1ccccc1 | inactive | inactive | inactive | inactive | – | inactive | inactive | inactive | inactive | – | – | – | –
15 | CC(C)OC(=O)c1ccccc1 | inactive | inactive | inactive | inactive | inactive | – | inactive | inactive | – | – | – | – | –
16 | CC1=NN(c2ccc(S(=O)(=O)O)cc2)C(=O)C1N=Nc1ccccc1 (stereo unspecified) | inactive | – | inactive | inactive | inactive | inactive | inactive | inactive | inactive | – | – | – | –
17 | Cc1ccc(C)c(OCCCC(C)(C)C(=O)O)c1 | inactive | – | inactive | – | inactive | inactive | inactive | – | inactive | – | – | – | –

Row | SMILES | outcome [1] | outcome [2] | outcome [3] | outcome [4] | outcome [5] | outcome [6] | outcome [7] | outcome [8] | outcome [9] | AC50 [3] | AC50 [8] | AC50 [7] | AC50 [6]
18 | N#Cc1ccc(C(c2ccc(C#N)cc2)n2cncn2)cc1 | inactive | – | inactive | – | inactive | – | inactive | inactive | inactive | – | – | – | –
19 | Nc1ccnc(=O)[nH]1 | inactive | – | inactive | inactive | inactive | inactive | inactive | inactive | inactive | – | – | – | –
20 | CC(C=O)c1ccccc1 (stereo unspecified) | inactive | – | inactive | inactive | – | inactive | inactive | inactive | inactive | – | – | – | –
21 | CC1=CC=C(C(C)C)CC1 | inactive | – | inactive | inactive | inactive | inactive | inactive | inactive | – | – | – | – | –
22 | C=C1C[C@H]2[C@@H]3C=C(C)C4=CC(=O)CC[C@]4(C)[C@H]3CC[C@]2(C)[C@@]1(OC(C)=O)C(C)=O | inactive | – | inactive | inactive | – | – | – | inactive | – | – | – | 74.1 µM (active) | 96.4 µM (active)
23 | CC1=CCC(C(C)C)C=C1 (stereo unspecified) | inactive | – | inactive | – | inactive | inactive | – | inactive | inactive | – | – | 62.6 µM (active) | –
24 | O=C1CCCCCCCCCCCN1 | inactive | – | inactive | inactive | inactive | inactive | inactive | inactive | – | – | – | – | –
25 | CC(C)(c1ccccc1)c1ccc(Nc2ccc(C(C)(C)c3ccccc3)cc2)cc1 | inactive | – | inactive | – | inactive | inactive | inactive | inactive | inactive | – | – | – | –
26 | CCCCOC(=O)C(C)CC (stereo unspecified) | inactive | – | inactive | – | inactive | inactive | inactive | inactive | inactive | – | – | – | –
27 | CCCCCCOC(=O)CCCCC(=O)OCCCCCC | inactive | – | inactive | inactive | inactive | inactive | inactive | inactive | – | – | – | – | –
28 | Nc1ccc(Cl)c(N)c1 | inactive | – | inactive | inactive | inactive | inactive | inactive | inactive | inactive | – | – | – | –
29 | C=CCCCCCCCCC=O | inactive | – | inactive | inactive | inactive | inactive | inactive | inactive | inactive | – | – | – | –
30 | Nc1ccc(O)c([N+](=O)[O-])c1 | inactive | – | inactive | inactive | – | inactive | inactive | inactive | inactive | – | – | – | –
31 | COC(OC)(C(=O)c1ccccc1)c1ccccc1 | inactive | – | inactive | inactive | – | inactive | – | inactive | inactive | – | – | 43.5 µM (active) | –
32 | CCCCCCCC(=O)OCC(COC(=O)CCCCCCC)OC(=O)CCCCCCC | inactive | – | inactive | inactive | inactive | inactive | inactive | inactive | inactive | – | – | – | –
33 | CC(=O)OCc1ccccc1 | inactive | – | inactive | inactive | inactive | inactive | inactive | inactive | – | – | – | – | –
